The results in this text go back to PubChem BioAssay (EPA / NIEHS).

Activity calls are given as the source filed them. The calls were made as follows: active = hit-call score of the fitted dose curve at least 0.9, where 1 is the maximum; inactive = score below 0.9.

Conditions in all cases: mRNA level, 48 h; actives raise or lower the signal
Read-out in experiment [1]: Early growth response protein 1 (EGR1) transcription factor, EGR1 (gene 1958)
Put plainly: LTEA_HepaRG_EGR1: Life Technologies and Expression Analysis (LTEA) Assay for Early growth response protein 1 (EGR1) transcription factor using HepaRG (AID 2283490). The method, boiled down:
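Differentiated human HepaRG cells in serum-free induction medium were exposed in duplicate for 48 h to eight concentrations (top 100 uM, half-log steps) in 0.5% DMSO. EGR1 mRNA was quantified by qRT-PCR, normalized to ACTB, GAPDH and POLR2A, and fitted bidirectionally versus DMSO.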

Read-out in experiment [2]: Ezrin (EZR), EZR (gene 7430)
The experiment is described as follows: LTEA_HepaRG_EZR: Life Technologies and Expression Analysis (LTEA) Assay for Ezrin (EZR) using HepaRG (AID 2283491). The method in brief:
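Gain or loss of EZR mRNA is scored relative to 0.5% DMSO in human HepaRG cultures treated 48 h with test chemicals in duplicate, eight half-log concentrations from 100 uM.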

Read-out in experiment [3]: Cytochrome P450 3A7 (Homo sapiens) (UniProt P24462)
The experiment is described as follows: LTEA_HepaRG_CYP3A7: Life Technologies and Expression Analysis (LTEA) Assay for CYP3A7 using HepaRG (AID 2283492). The method, boiled down: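 Cells were thawed, plated, cultured 48 h, then treated for a further 48 h with chemicals (eight-point half-log series from 100 uM, 0.5% DMSO). RNA was isolated and CYP3A7 expression quantified by qRT-PCR normalised to ACTB, GAPDH and POLR2A.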

Read-out in a further experiment: CYP3A5 (gene 1577)
The experiment is described as follows: LTEA_HepaRG_CYP3A5: Life Technologies and Expression Analysis (LTEA) Assay for CYP3A5 using HepaRG (AID 2283493). The method, boiled down:
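mRNA induction or loss of CYP3A5 assessed in HepaRG after 48 h dosing, 100 uM top concentration, duplicate wells; TaqMan qRT-PCR with ACTB, GAPDH, POLR2A normalization; 0.5% DMSO as negative control.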

Read-out in experiment [4]: Fatty Acid-Binding Protein 1 (FABP1), FABP1 (gene 2168)
The experiment is described as follows: LTEA_HepaRG_FABP1: Life Technologies and Expression Analysis (LTEA) Assay for Fatty Acid-Binding Protein 1 (FABP1) using HepaRG (AID 2283494). The method in brief:
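Differentiated human HepaRG cells were exposed in duplicate for 48 h in serum-free induction medium to 8-point half-log concentration series topping at 100 uM in 0.5% DMSO. FABP1 mRNA measured by TaqMan qRT-PCR, normalized to ACTB/GAPDH/POLR2A; bidirectional fit versus DMSO.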

Read-out in experiment [5]: Cytochrome P450 4A22 (Homo sapiens) (UniProt Q5TCH4)
Put plainly: LTEA_HepaRG_CYP4A22: Life Technologies and Expression Analysis (LTEA) Assay for Cytochrome P450 4A22 (CYP4A22) using HepaRG (AID 2283495). The method, boiled down: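 Cryopreserved HepaRG cells, plated and cultured 48 h, then switched to serum-free induction medium and treated 48 h (duplicates, up to 100 uM, half-log steps, 0.5% DMSO). Expression change of CYP4A22 was fitted bidirectionally against vehicle.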

Read-out in experiment [6]: Glutamate-cysteine ligase catalytic (GCLC), GCLC (gene 2729)
The experiment is described as follows: LTEA_HepaRG_GCLC: Life Technologies and Expression Analysis (LTEA) Assay for Glutamate-cysteine ligase catalytic (GCLC) using HepaRG (AID 2283498). The method in brief:
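Differentiated human HepaRG cells, plated 48 h then switched to serum-free induction medium, were exposed in duplicate for 48 h to 8 half-log concentrations topping at 100 uM in 0.5% DMSO. GCLC mRNA was quantified by qRT-PCR against ACTB, GAPDH and POLR2A.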

Read-out in experiment [7]: growth arrest and DNA damage 45 (GADD45G), GADD45G (gene 10912)
The experiment is described as follows: LTEA_HepaRG_GADD45G: Life Technologies and Expression Analysis (LTEA) Assay for growth arrest and DNA damage 45 (GADD45G) using HepaRG (AID 2283499). The method, boiled down: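 Human hepatic HepaRG line treated 48 h with chemicals (eight concentrations, half-log steps from 100 uM); transcript induction or repression of GADD45G scored by qRT-PCR versus DMSO vehicle.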

Read-out in experiment [8]: Glutamate-cysteine ligase regulatory (GCLM), GCLM (gene 2730)
The experiment is described as follows: LTEA_HepaRG_GCLM: Life Technologies and Expression Analysis (LTEA) Assay for Glutamate-cysteine ligase regulatory (GCLM) using HepaRG (AID 2283500). The method in brief:
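Human liver HepaRG cultures receive test chemicals for 48 hours at up to 100 uM in 0.5% DMSO. GCLM expression is measured by qRT-PCR and analysed for increases or decreases against vehicle.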

Read-out in experiment [9]: Glutathione S-transferase M3 (GSTM3), GSTM3 (gene 2947)
The experiment is described as follows: LTEA_HepaRG_GSTM3: Life Technologies and Expression Analysis (LTEA) Assay for Glutathione S-transferase M3 (GSTM3) using HepaRG (AID 2283501). The method, boiled down:
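Changes in GSTM3 expression, an oxidative-stress marker, were scored by bidirectional curve fitting against 0.5% DMSO vehicle. Human HepaRG cultures received chemicals for 48 h in duplicate, highest concentration 100 uM with half-log dilutions.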

Read-out in experiment [10]: Heat shock 70 kDa protein 1 (HSPA1A), gene 3303
The experiment is described as follows: LTEA_HepaRG_HSPA1A: Life Technologies and Expression Analysis (LTEA) Assay for Heat shock 70 kDa protein 1 (HSPA1A) using HepaRG (AID 2283502). The method, boiled down:
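HSPA1A induction in human HepaRG liver cells is measured after 48 h of chemical treatment (100 uM maximum, 0.5% DMSO vehicle). Expression comes from qRT-PCR normalized to endogenous controls.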

Read-out in experiment [11]: Hypoxia-inducible factor 1-alpha (Homo sapiens) (UniProt Q16665)
The experiment is described as follows: LTEA_HepaRG_HIF1A: Life Technologies and Expression Analysis (LTEA) Assay for Hypoxia-inducible factor 1 (HIF1A) Trancription factor using HepaRG (AID 2283503). The method in brief: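 HepaRG, 48 h exposure, 8-pt half-log series from 100 uM, 0.5% DMSO vehicle, duplicates. Readout: HIF1A transcript by qRT-PCR (Fluidigm array), housekeeping-normalised. Bidirectional curve fit vs DMSO baseline.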

Read-out in experiment [12]: 3-Hydroxy-3-Methylglutaryl-CoA Synthase 2 (HMGCS2), HMGCS2 (gene 3158)
Put plainly: LTEA_HepaRG_HMGCS2: Life Technologies and Expression Analysis (LTEA) Assay for 3-Hydroxy-3-Methylglutaryl-CoA Synthase 2 (HMGCS2) using HepaRG (AID 2283504). The method in brief:
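Expression of HMGCS2 in human HepaRG liver cells is measured by qRT-PCR 48 h after dosing (highest 100 uM, half-log series, 0.5% DMSO). Values come from bidirectional concentration-response fitting with DMSO as baseline.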

Read-out in experiment [13]: Insulin Like Growth Factor 1 (IGF1), IGF1 (gene 3479)
Put plainly: LTEA_HepaRG_IGF1: Life Technologies and Expression Analysis (LTEA) Assay for Insulin Like Growth Factor 1 (IGF1) using HepaRG (AID 2283506). The method in brief:
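Using human HepaRG liver cells, IGF1 transcript induction or suppression is measured 48 h after dosing across eight concentrations capped at 100 uM. Values derive from bidirectional concentration-response fitting with DMSO as baseline.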

Read-out in experiment [14]: Intercellular Adhesion Molecule 1 (ICAM1), ICAM1 (gene 3383)
Put plainly: LTEA_HepaRG_ICAM1: Life Technologies and Expression Analysis (LTEA) Assay for Intercellular Adhesion Molecule 1 (ICAM1) using HepaRG (AID 2283507). The method in brief:
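Gain or loss of transcript in HepaRG hepatic cells is quantified by qRT-PCR after 48 h chemical exposure (up to 100 uM, half-log steps), with DMSO as baseline.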

Read-out in experiment [15]: Insulin-like growth factor-binding protein 1 (IGFBP1), IGFBP1 (gene 3484)
The experiment is described as follows: LTEA_HepaRG_IGFBP1: Life Technologies and Expression Analysis (LTEA) Assay for Insulin-like growth factor-binding protein 1 (IGFBP1) using HepaRG (AID 2283508). The method in brief: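 mRNA induction or loss was quantified by qRT-PCR after 48 h chemical exposure of human HepaRG cells, with 0.5% DMSO as vehicle and baseline. Concentration-response over eight points up to 100 uM.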

Read-out in experiment [16]: Interleukin 6 (IL6), IL6 (gene 3569)
The experiment is described as follows: LTEA_HepaRG_IL6: Life Technologies and Expression Analysis (LTEA) Assay for Interleukin 6 (IL6) using HepaRG (AID 2283509). The method, boiled down:
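Differentiated human HepaRG cells, plated 48 h then switched to serum-free induction medium, were exposed in duplicate for 48 h to eight half-log concentrations up to 100 uM in 0.5% DMSO. IL6 mRNA measured by qRT-PCR, normalized to ACTB/GAPDH/POLR2A.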

Read-out in experiment [17]: Cytochrome P450 7A1 (Homo sapiens) (UniProt P22680)
The experiment is described as follows: LTEA_HepaRG_CYP7A1: Life Technologies and Expression Analysis (LTEA) Assay for Cytochrome P450 7A1 (CYP7A1) using HepaRG (AID 2283496). The method in brief:
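Gene expression endpoint in human HepaRG liver cells treated for 48 h with test chemicals (up to 100 uM, 0.5% DMSO). Values come from bidirectional concentration-response fitting versus DMSO.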

Read-out in a further experiment: HGF (gene 3082)
Put plainly: LTEA_HepaRG_HGF: Life Technologies and Expression Analysis (LTEA) Assay for Hepatocyte Growth Facto (HGF) using HepaRG (AID 2283505). The method, boiled down: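 Gain or loss of HGF mRNA in human HepaRG liver cells after 48 h chemical exposure; eight concentrations up to 100 uM with 0.5% DMSO vehicle, quantified by TaqMan qRT-PCR.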

Sequence of Hypoxia-inducible factor 1-alpha (Homo sapiens) (Q16665 whole entry, looked up): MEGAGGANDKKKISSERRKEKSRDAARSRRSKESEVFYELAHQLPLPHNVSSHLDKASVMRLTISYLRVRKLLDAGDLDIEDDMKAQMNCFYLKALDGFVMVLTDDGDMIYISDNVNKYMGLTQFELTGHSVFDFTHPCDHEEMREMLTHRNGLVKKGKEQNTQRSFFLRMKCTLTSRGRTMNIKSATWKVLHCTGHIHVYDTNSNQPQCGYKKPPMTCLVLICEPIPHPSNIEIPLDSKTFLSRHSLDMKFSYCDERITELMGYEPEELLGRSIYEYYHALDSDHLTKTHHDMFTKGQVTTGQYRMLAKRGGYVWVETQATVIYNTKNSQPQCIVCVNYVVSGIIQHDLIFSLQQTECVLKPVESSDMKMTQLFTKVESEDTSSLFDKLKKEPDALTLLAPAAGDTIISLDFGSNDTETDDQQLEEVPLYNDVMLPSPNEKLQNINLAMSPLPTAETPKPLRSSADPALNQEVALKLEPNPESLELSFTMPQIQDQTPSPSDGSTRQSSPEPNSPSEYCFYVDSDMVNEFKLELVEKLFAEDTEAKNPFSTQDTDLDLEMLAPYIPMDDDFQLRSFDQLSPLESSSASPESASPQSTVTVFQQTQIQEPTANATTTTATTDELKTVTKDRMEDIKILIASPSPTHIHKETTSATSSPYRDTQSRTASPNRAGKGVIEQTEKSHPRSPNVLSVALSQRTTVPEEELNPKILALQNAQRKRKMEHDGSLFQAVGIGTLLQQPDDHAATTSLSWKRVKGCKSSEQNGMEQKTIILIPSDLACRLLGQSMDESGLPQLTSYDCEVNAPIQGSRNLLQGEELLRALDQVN
Sequence of Cytochrome P450 3A7 (Homo sapiens) (P24462 whole entry, looked up): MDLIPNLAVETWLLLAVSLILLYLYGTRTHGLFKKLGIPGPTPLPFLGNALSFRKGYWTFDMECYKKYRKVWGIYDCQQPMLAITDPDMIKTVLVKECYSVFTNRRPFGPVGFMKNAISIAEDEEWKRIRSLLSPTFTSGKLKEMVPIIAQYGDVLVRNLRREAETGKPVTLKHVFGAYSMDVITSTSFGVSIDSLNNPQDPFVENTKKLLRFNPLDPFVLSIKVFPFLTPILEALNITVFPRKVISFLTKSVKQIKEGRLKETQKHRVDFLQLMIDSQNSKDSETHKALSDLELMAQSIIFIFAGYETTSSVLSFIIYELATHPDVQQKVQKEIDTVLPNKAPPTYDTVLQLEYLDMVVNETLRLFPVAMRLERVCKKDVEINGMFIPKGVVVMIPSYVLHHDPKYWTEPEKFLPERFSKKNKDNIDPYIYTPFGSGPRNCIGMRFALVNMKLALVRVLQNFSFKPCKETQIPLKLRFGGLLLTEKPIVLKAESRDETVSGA

For `CCN(CC)C(=O)c1cc(S(=O)(=O)Cc2ccccc2)c(N2CCC(c3ccccc3)CC2)cc1N(CC)CCN(C)C`, the AC50 in experiment [1] is 28.8 µM (active); in experiment [3], 1.9 µM (active); with CYP3A5 (gene 1577), 32.2 µM (active); in experiment [6] it was 30.7 µM (active); in [7], 20.5 µM (active); in experiment [10], 24.5 µM (active). Besides, the concentration at half-maximal activity (AC50) in experiment [12] is 35.5 µM (active); in experiment [14], 19 µM (active); in experiment [15], 32.2 µM (active); in [16] it was 36.3 µM (active). The compound was called inactive in [2], in experiment [4], in experiment [5], in [8], in experiment [9] and in experiment [11]. The call in [13] was inactive.
On to `CN(C)c1ccc(C(=C2C=CC(=[N+](C)C)C=C2)c2ccc(N(C)C)cc2)cc1`, for which the AC50 was 67.6 µM (active) in experiment [1]; 32 µM (active) in experiment [2]; 24.6 µM (active) in the experiment with CYP3A5 (gene 1577); 2.76 µM (active) in [4]; 3.65 µM (active) in experiment [5]; 4.38 µM (active) in experiment [17]. For the same compound, the AC50 is 20.1 µM (active) in [6]; 11.7 µM (active) in experiment [7]; 95.3 µM (active) in [8]; 86.5 µM (active) in experiment [10]; 44.3 µM (active) in [11]; 3.66 µM (active) in [12]. Further, the concentration at half-maximal activity (AC50) is 1.44 µM (active) in experiment [13], 73.1 µM (active) in experiment [14], 3.64 µM (active) in [15] and 6.98 µM (active) in [16].
Turning to `CC1(C)NC(=O)N(c2ccc([N+](=O)[O-])c(C(F)(F)F)c2)C1=O`, the outcome (in [1]; in [3]; in experiment [10]; with HGF (gene 3082); in experiment [14]) was inactive. Further, the AC50 is 93 µM (active) in [2]; 32.3 µM (active) with CYP3A5 (gene 1577); 66.7 µM (active) in [4]; 67.4 µM (active) in [5]; 83.4 µM (active) in experiment [6]; 77.4 µM (active) in experiment [7]. For the same compound, the AC50 in experiment [8] is 70.9 µM (active); in [12] it was 76.6 µM (active); in experiment [13], 69.2 µM (active); in experiment [15] it was 90.2 µM (active); in experiment [16], 83.7 µM (active).

Broadly, the AC50 is the midpoint of the concentration-response curve, whichever way the signal moves.
